Rows were chosen to be rich in hits. Some 3.2% of all compounds tested hit in one or more screens of this group.
Bim-Mcl-1 = disrupts Bim peptide binding to human Mcl-1; Q07820; Bead-based flow cytometry, Bim peptide-Mcl-1 binding; inhibition, % at 10 µM; 190,000 compounds, 0.1% hits; AID 1009; in the data active = inhibition above about 40%
Mcl1 Noxa PPI = disrupts binding of human Mcl-1 to Noxa peptide; Q07820; TR-FRET Mcl-1/Noxa peptide binding, 2 h; AID 1022; inhibition, % at 21.7 µM; 220,000 compounds, 1.5% hits;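 active = compounds that cut the protein-peptide binding signal by more than 50% relative to plate controls in a single-dose test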;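 also: His-tagged Mcl-1 with rhodamine Noxa BH3 peptide and terbium anti-His antibody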
14-3-3 Bad inh = disrupts binding of bovine 14-3-3 zeta to phospho-Bad peptide | P63103 | TR-FRET 14-3-3zeta/Dy647-pBad peptide displacement, 1 h | inhibition, % at 21.7 µM | 220,000 compounds, 0.71% hits | AID 781;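 active = inhibition above about 70%, limit read from the data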
Target sequence (P63103 whole entry, looked up): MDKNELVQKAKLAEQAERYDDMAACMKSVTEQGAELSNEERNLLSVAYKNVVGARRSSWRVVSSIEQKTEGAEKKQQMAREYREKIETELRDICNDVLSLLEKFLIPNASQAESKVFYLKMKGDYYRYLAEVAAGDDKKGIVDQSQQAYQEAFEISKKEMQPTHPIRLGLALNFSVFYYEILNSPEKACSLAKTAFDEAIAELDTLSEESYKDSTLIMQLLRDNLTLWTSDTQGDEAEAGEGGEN
Mcl1-Bid inh = Mcl-1/Bid interaction inhibition | Q07820 | TR-FRET Mcl-1/Bid-Dy647 peptide binding, 1536-well | inhibition, % at 21.7 µM | 220,000 compounds, 0.97% hits | AID 1021;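 active = compounds that cut the binding signal by more than half at the single screening dose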;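 also: His-tagged Mcl-1 with europium anti-His antibody binding Bid BH3 peptide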
NCF1 inh = p47phox (human) inhibition. 220,000 compounds, 0.53% hits. inhibition, % at 24.7 µM. p47phox/p22phox peptide binding, fluorescence polarization, 2 h. AID 1274. P14598;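 active = inhibition above about 30%, limit read from the data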
Target sequence (P14598 whole entry, looked up): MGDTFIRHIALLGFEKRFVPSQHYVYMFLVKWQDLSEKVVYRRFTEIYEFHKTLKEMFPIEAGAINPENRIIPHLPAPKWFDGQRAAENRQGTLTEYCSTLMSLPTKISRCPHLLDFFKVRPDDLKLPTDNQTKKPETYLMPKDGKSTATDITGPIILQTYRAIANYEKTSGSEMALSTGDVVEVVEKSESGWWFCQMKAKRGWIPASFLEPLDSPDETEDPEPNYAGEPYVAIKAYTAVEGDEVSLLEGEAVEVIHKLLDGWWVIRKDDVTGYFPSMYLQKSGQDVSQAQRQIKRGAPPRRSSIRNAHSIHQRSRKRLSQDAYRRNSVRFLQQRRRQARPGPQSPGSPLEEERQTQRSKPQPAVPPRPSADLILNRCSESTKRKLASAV
Large screens that a line does not name were inactive; ! = repeats disagree; [ ] = remark or other dose.

CS(=O)(=O)N1CCN(Cc2ccc(C(F)(F)F)cc2)CC1	14-3-3 Bad inh 80.8, Mcl1-Bid inh 51.9
Cc1ccc2nc(-c3ccc(N4C(=NC(=O)CCC(=O)O)SC5CS(=O)(=O)CC54)cc3)sc2c1 (centres undefined)	Mcl1 Noxa PPI 54.6
O=C(N/N=C/c1ccncc1)c1ccc(-n2cccc2)cc1	Mcl1 Noxa PPI 59
COc1cc2cc(C(=O)O)n(C)c2c(OC)c1OC	NCF1 inh 60
COc1cc(NC(=O)COc2ccccc2[N+](=O)[O-])ccc1NC(=O)c1cccs1	Mcl1 Noxa PPI 57, 14-3-3 Bad inh 74, NCF1 inh 52
CCOc1ccccc1C(=O)Nc1cnn(Cc2ccc(F)cc2)c1	none
Cc1cc(C(=O)N/N=C/c2ccc(O)c(O)c2O)c(C)n1-c1ccccc1	Mcl1 Noxa PPI 72.5
CCOc1cc(/C=C2\SC(=S)N(C(C(=O)O)c3ccccc3)C2=O)ccc1O (centres undefined)	Mcl1 Noxa PPI 51, Mcl1-Bid inh 51 (no result: Bim-Mcl-1)
O=C(N/N=C/c1cc2cc3c(cc2nc1Cl)OCO3)c1ccncc1	none (no result: Bim-Mcl-1)
CC(C)(C)n1nnnc1C(c1cccc(C#N)c1)N1CCCCCC1 (centres undefined)	none
CCC(C)(C)n1nnnc1C(c1ccc(O)c(OC)c1)N1CCc2ccccc2C1 (centres undefined)	Mcl1 Noxa PPI 82.0, 14-3-3 Bad inh 82.2
Cc1ccc(C)c(S(=O)(=O)N2CCN(CC(=O)N3CCc4ccccc4C3)CC2)c1	14-3-3 Bad inh 86.2[fluorescence artefact?], Mcl1-Bid inh 62.4
CC(C)(C)c1ccc(COn2ccnc2)cc1	none
CC(C)N(Cc1cn(C)nc1-c1cccc(Cl)c1)CC1CCC(=O)N1 (centres undefined)	none
O=C(COC(=O)c1c2c(nc3ccccc13)/C(=C/c1ccco1)CC2)NC1CCCC1	Mcl1 Noxa PPI 98
Cc1ccc(CCNC(=O)CNC(=O)c2cccs2)cc1	none
COc1ccc(C(=O)O)cc1NC(=S)NC(=O)c1ccc(-c2ccc(Cl)cc2)o1	Mcl1 Noxa PPI 75
COCCNCC(=O)Nc1ccc(C)c(S(=O)(=O)N2CCCCC2)c1	none
CSc1nc(C)nc(N/C=C(\C#N)S(=O)(=O)c2ccccc2Cl)n1	none (no result: Bim-Mcl-1)
CCOc1ccc(OCC)c(NC(=O)CN2CCN(c3ccc(C)cc3C)CC2)c1	Mcl1-Bid inh 51
Cc1ccccc1C(=O)Nc1nncs1	none
CCOC(=O)c1ccccc1NC(=O)c1ccc2nccnc2c1	Mcl1 Noxa PPI 51
COc1ccc(Nc2nnc(C)c(=O)[nH]2)c(OC)c1	none (no result: Bim-Mcl-1)
COc1ccccc1NCCC(=O)OCC(=O)NC1CCCCCC1	none
COc1ccc2c(=O)c3c(=O)n(Cc4ccco4)c(-c4ccco4)nc3oc2c1	Mcl1 Noxa PPI 69.8
Cc1ccn2c(Nc3ccc4c(c3)OCO4)c(-c3ccc(O)cc3)nc2c1	Mcl1 Noxa PPI 51 (no result: Bim-Mcl-1)
Cc1ccc(-n2c(C)cc(C(=O)COc3c(CO)cc(F)cc3CO)c2C)cc1C	none
CCSC1=N/C(=C\c2ccc(C(=O)O)cc2)C(=O)S1	none
O=C(O)CCCN1C(=O)/C(=C/c2cn(-c3ccccc3)nc2-c2cccs2)SC1=S	Mcl1 Noxa PPI 87, Mcl1-Bid inh 78
Cc1cccc(NC(=O)c2ccc(C(=O)c3ccccc3)o2)c1	none
O=C(O)COc1ccccc1O	Mcl1 Noxa PPI 52.0
CCOC(=O)/C=C(\C)Sc1cc(O)c2ccccc2c1O	Mcl1 Noxa PPI 87.8 (no result: Bim-Mcl-1)
O=C(Cc1n[nH]c(=O)[nH]c1=O)N/N=C/CCc1ccccc1	none (no result: Bim-Mcl-1)
CC(C)CN(C(=O)CSc1nn(-c2ccc(Cl)cc2)c(=S)s1)C1CCS(=O)(=O)C1 (centres undefined)	none
CCc1cc(CNC(=O)CC2C(=O)NCCN2Cc2c(F)cccc2Cl)on1 (centres undefined)	NCF1 inh 91.3
CC1=C(C#N)c2nc(N)c(C#N)c(C)c2/C1=C\c1ccc(OCC(=O)O)c(Cl)c1	Mcl1 Noxa PPI 57 (no result: Bim-Mcl-1)
CCOc1ccc(Br)cc1S(=O)(=O)Nc1cccc(S(=O)(=O)N(C)C)c1	none
CC(C)NC(=S)Nc1ccc2nc3n(c(=O)c2c1)CCCCC3	none
CC(C)(C)OC(=O)N1CCN(C(=O)c2cccnc2Cl)CC1	none
O=c1c2cc(N3CCOCC3)ccc2[nH]c(=S)n1Cc1ccco1	Mcl1 Noxa PPI 57.8 (no result: 14-3-3 Bad inh)
CC(=O)N1CCN(c2c(F)c(F)c(C(F)(F)F)c(F)c2F)CC1	none
CC(=O)N1N=C(c2cccc([N+](=O)[O-])c2)OC1(C)CC(=O)Nc1ccccc1 (centres undefined)	14-3-3 Bad inh 81[fluorescence artefact?]
O=C(NNc1ccccc1)/C(=C\c1cccnc1)NC(=O)c1ccccc1	none (no result: Bim-Mcl-1)
O=C(O)c1ccc(NC2=C(Cl)C(=O)c3ccccc3C2=O)cc1	Mcl1 Noxa PPI 53.0 (no result: Bim-Mcl-1)
O=C1NCCCC2c3c(cc(Br)c(O)c3Br)OC12N1CCOCC1 (centres undefined)	Mcl1 Noxa PPI 62
Oc1oc(-c2ccccc2)nc1C=Nc1ccccc1	NCF1 inh 43.7
Cc1ccc(C(=O)NN2CC(O)=C(c3nc(-c4cccc([N+](=O)[O-])c4)cs3)C2=N)cc1	Mcl1 Noxa PPI 56
COc1cccc(NC(=O)C(=O)N/N=C/c2cc(C)n(-c3ccc(Cl)c(Cl)c3)c2C)c1	Mcl1-Bid inh 92.8
O=C(/C=C/c1ccco1)Nc1ccc(C(=O)N2CCOCC2)cc1	none
CCOc1ccc(NC(=O)N(CCN2CCOCC2)Cc2ccc3c(c2)CCCN3CC)cc1	Mcl1 Noxa PPI 78
CCOC(=O)c1ccc(NC(=O)Cn2ncc(Cl)c(Cl)c2=O)cc1	Mcl1 Noxa PPI 81
Cc1ccc2cc(/C=N/NC(=O)c3ccccc3O)c(Cl)nc2c1	Mcl1 Noxa PPI 64
O=S(=O)(O/N=C1\CCCc2ccccc21)c1ccccc1	none
O=C(COC(=O)CCc1c[nH]c2ccccc12)NCc1ccc2c(c1)OCO2	none
O=C(CNC(=O)c1cccc(Cl)c1)N/N=C/C=C/c1ccccc1	none
C=CCn1c(O)c(C2=c3ccccc3=NC2=O)sc1=Nc1ccc(O)cc1	Mcl1 Noxa PPI 52.4 (no result: Bim-Mcl-1)
CN(C)c1ccc(C2CC(=O)C=C(Nc3ccccc3N)C2)cc1 (centres undefined)	none (no result: Bim-Mcl-1)
COc1ccc(CNC(=O)C2CCC(CNc3nc(=S)[nH]c4ccccc34)CC2)cc1 (centres undefined)	none
COc1cccc(C(=O)Oc2c(CN3CCOCC3)cc(Cl)c3cccnc23)c1	none
CCNC(=O)c1c(NC(=O)c2cc(-c3cc(C)ccc3O)n[nH]2)sc2c1CCCC2	NCF1 inh 52
O=C(N=Nc1c(O)[nH]c2ccc([N+](=O)[O-])cc12)c1ccccc1[N+](=O)[O-]	none (no result: Bim-Mcl-1)
CCCCCCn1c(Br)nc2c1c(=O)n(C)c(=O)n2C	none
Cc1nc2ccccc2n1C1CCN(C(=O)Nc2ccccc2)CC1	none
COc1ccc(OC)c(-c2nc(C(N)=O)c3[nH]c(=O)n(-c4ccc(F)cc4)c3n2)c1	Mcl1 Noxa PPI 67, Mcl1-Bid inh 66
CCN1CCN(Cc2ccc(NC(=O)c3ccc(C)c(NC(=O)C(=O)c4c[nH]c5ccccc45)c3)cc2C(F)(F)F)CC1	NCF1 inh 59.0 (no result: Bim-Mcl-1)
CCn1c(-c2ccccc2)csc1=Nc1ccc(O)cc1	Mcl1 Noxa PPI 64
COc1cccc(OC)c1OCCNC(C)(C)C	none
N#Cc1cc2cc3c(cc2nc1NCCNC(=S)NCCCN1CCOCC1)OCO3	none
COc1cc2c(cc1OC)-c1cc(NCc3ccccn3)nc(=O)n1CC2	14-3-3 Bad inh 90.5[fluorescence artefact?], Mcl1-Bid inh 98.1

Bioassay records from PubChem.
